# Legend:
# Conditions in all cases: concentration: 1 μM, replicates: in singlicate; n = 1
# EPHB4 = test system: EPHB4
# EPHB6 = test system: EPHB6
# ERBB2 = test system: ERBB2
# ERBB3 = test system: ERBB3
# ERBB4 = test system: ERBB4
# ERK1 = test system: T1, ERK1
# T1 construct: gene MAPK3
# ERK2 = test system: T2, ERK2
# T2 construct: gene MAPK1
# ERK3 = test system: T3, ERK3
# T3 construct: gene MAPK6
# ERK4 = test system: T4, ERK4
# T4 construct: gene MAPK4
# ERK5 = test system: T5, ERK5
# T5 construct: gene MAPK7
# ERK8 = test system: T6, ERK8
# T6 construct: gene MAPK15
# ERN1 = test system: ERN1
# FAK = test system: T7, FAK
# T7 construct: gene PTK2
# FER = test system: FER
# FES = test system: FES
# FGFR1 = test system: FGFR1
# FGFR2 = test system: FGFR2
# FGFR3 = test system: FGFR3
# FGFR4 = test system: FGFR4
# FGR = test system: FGR
# 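Also: KINOMEscan kinase panel screen.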
Structure (SMILES),%Inh (EPHB4) [%],%Inh (EPHB6) [%],%Inh (ERBB2) [%],%Inh (ERBB3) [%],%Inh (ERBB4) [%],%Inh (ERK1) [%],%Inh (ERK2) [%],%Inh (ERK3) [%],%Inh (ERK4) [%],%Inh (ERK5) [%],%Inh (ERK8) [%],%Inh (ERN1) [%],%Inh (FAK) [%],%Inh (FER) [%],%Inh (FES) [%],%Inh (FGFR1) [%],%Inh (FGFR2) [%],%Inh (FGFR3) [%],%Inh (FGFR4) [%],%Inh (FGR) [%]
Nc1nccc(-c2c(-c3ccc(F)cc3)ncn2C2CCN(Cc3ccccc3)CC2)n1 [SB-219980],17,58,18,0,19,0,21,0,0,0,0,41,0,0,23,0,0,0,0,18
Cc1ccc(NC(=O)Nc2ccccc2)cc1-c1ccc(C(=O)Nc2ccncc2)cc1 [GSK1398471],26,12,0,0,0,6,0,8,18,0,0,0,0,20,20,0,0,18,13,34
CC[C@@H]1CO[C@H](C(=O)Nc2ccccc2)CN1c1cc(-c2ccc3c(N)n[nH]c3c2)nc(NC)n1 [GSK2376236],16,3,8,0,18,0,0,8,42,7,0,19,0,27,9,0,0,41,19,31
CC(=O)c1c(C)c2cnc(Nc3ccn(C)n3)nc2n(C2CCCC2)c1=O,0,6,0,0,0,0,0,15,17,9,17,0,0,9,0,0,0,0,11,0
Cc1cnc(N)c(/C=C/c2cncc(C(=O)NCCc3ccc(Cl)cc3Cl)c2)c1.Cl [GSK190937],9,0,7,0,0,7,0,0,6,0,0,0,0,4,0,0,9,13,6,17
COc1cccc(C2=C(Nc3cc(Cl)c(O)c(Cl)c3)C(=O)NC2=O)c1 [SB-390767],18,46,0,3,4,0,0,0,0,0,37,17,0,0,0,0,53,41,29,22
COc1cc2ncnc(Nc3cccc(Br)c3)c2cc1OC.Cl [GI230329],21,3,97.1,41,72,0,0,6,22,0,0,2,0,31,0,0,22,11,0,26
Cc1ccccc1Cn1ccn2c(=O)cc(N3CCOCC3)nc12 [GSK2269905],19,0,23,0,20,4,0,15,14,0,0,0,0,18,9,0,2,0,19,31
CCCCc1nn2ncccc2c1-c1ccnc(NC2CC2)n1 [GW684374],4,39,21,0,16,0,0,3,27,0,0,0,0,0,0,0,0,5,0,7
COC(=O)c1cccc(NC(=O)NC2CCN(c3ccnc(Nc4ccc(OC)cc4)n3)C2)c1 (stereo not shown) [GSK1379746],19,37,65,24,23,0,0,5,2,6,0,5,0,13,0,0,0,0,4,11
Cn1cncc1-c1cc2c(Nc3ccc(OCc4ccccc4)cc3)ncnc2cn1 [GW281179],17,21,99.6,75,70,0,0,0,0,0,0,0,0,14,0,9,19,2,12,18

# Reference: PMC5540273 (PLoS ONE, 2017)
